# In PubChem BioAssay (EPA / NIEHS):
# Active and inactive are the calls of the source. The calls were made as follows: active = hit-call score of the fitted dose curve at least 0.9, where 1 is the maximum; inactive = score below 0.9.
# What was measured:
# Details in all cases: mRNA level, 48 h; actives raise or lower the signal
# [1] = read-out: Cytochrome P450 (CYP2B6), CYP2B6 (gene 1555); assay: LTEA_HepaRG_CYP2B6: Life Technologies and Expression Analysis (LTEA) Assay for Cytochrome P450 (CYP2B6) using HepaRG (AID 2283481)
# How it was run: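 HepaRG cells plated 48 h, switched to serum-free induction medium, then dosed 48 h (8 points, half-log from 100 uM, 0.5% DMSO). RNA isolated; CYP2B6 expression measured by qRT-PCR; gain or loss fitted relative to DMSO.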
# [2] = read-out: Cytochrome P450 2C19 (Homo sapiens) (UniProt P33261); assay: LTEA_HepaRG_CYP2C19: Life Technologies and Expression Analysis (LTEA) Assay for CYP2C19 using HepaRG (AID 2283482)
# How it was run: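 Transcript levels of CYP2C19 were quantified by qRT-PCR after HepaRG cells were treated for 48 hours with test chemicals up to 100 uM (eight half-log concentrations, 0.5% DMSO vehicle). Gain or loss of signal was fitted relative to DMSO.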
# CYP2C8 (gene 1558) = assay: LTEA_HepaRG_CYP2C8: Life Technologies and Expression Analysis (LTEA) Assay for CYP2C8 using HepaRG (AID 2283483)
# How it was run: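 This is a transcriptional endpoint in HepaRG cultures: 48 h exposure, highest concentration 100 uM. CYP2C8 mRNA is quantified by TaqMan qRT-PCR.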
# CYP2C9 (gene 1559) = assay: LTEA_HepaRG_CYP2C9: Life Technologies and Expression Analysis (LTEA) Assay for CYP2C9 using HepaRG (AID 2283484)
# How it was run: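 Eight-point concentration-response (highest 100 uM, half-log dilutions) in HepaRG cells for 48 h; CYP2C9 expression by qRT-PCR normalized to ACTB, GAPDH, POLR2A. Bidirectional fit, DMSO baseline.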
# CYP2E1 (gene 1571) = assay: LTEA_HepaRG_CYP2E1: Life Technologies and Expression Analysis (LTEA) Assay for CYP2E1 using HepaRG (AID 2283485)
# How it was run: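 Assay uses 48 h exposure of HepaRG hepatic cells, eight concentrations to 100 uM. Expression of CYP2E1 is quantified by TaqMan qRT-PCR with ACTB, GAPDH and POLR2A normalization; curves fitted in both directions relative to vehicle.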
# CYP4A11 (gene 1579) = assay: LTEA_HepaRG_CYP4A11: Life Technologies and Expression Analysis (LTEA) Assay for CYP4A11 using HepaRG (AID 2283486)
# How it was run: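 HepaRG, 48 h chem exposure, 8 conc (100 uM top, half-log), 0.5% DMSO vehicle; qRT-PCR readout, housekeeping-gene normalized; bidirectional curve fit vs DMSO baseline.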
# [3] = read-out: Cytochrome P450 3A4 (Homo sapiens) (UniProt P08684); assay: LTEA_HepaRG_CYP3A4: Life Technologies and Expression Analysis (LTEA) Assay for CYP3A4 using HepaRG (AID 2283487)
# How it was run: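 In a human hepatic line (HepaRG), duplicate wells were treated 48 h with up to 100 uM chemical in half-log dilutions. Endpoint: CYP3A4 mRNA induction or loss relative to 0.5% DMSO vehicle, by qRT-PCR.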
# [4] = read-out: DNA damage-inducible transcript 3 (DDIT3), DDIT3 (gene 1649); assay: LTEA_HepaRG_DDIT3: Life Technologies and Expression Analysis (LTEA) Assay for DNA damage-inducible transcript 3 (DDIT3) using HepaRG (AID 2283488)
# How it was run: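 Eight-point concentration-response (100 uM highest, half-log dilutions) in HepaRG, 48 h, duplicate wells. Endpoint: qRT-PCR mRNA, normalized (ACTB, GAPDH, POLR2A), bidirectional fitting with DMSO as baseline.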
# [5] = read-out: Early growth response protein 1 (EGR1) transcription factor, EGR1 (gene 1958); assay: LTEA_HepaRG_EGR1: Life Technologies and Expression Analysis (LTEA) Assay for Early growth response protein 1 (EGR1) transcription factor using HepaRG (AID 2283490)
# How it was run: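 EGR1 expression change in human HepaRG after 48 h chemical exposure, assessed by housekeeping-normalized qRT-PCR; concentration-response up to 100 uM, fitted in both directions against DMSO controls.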
# [6] = read-out: Ezrin (EZR), EZR (gene 7430); assay: LTEA_HepaRG_EZR: Life Technologies and Expression Analysis (LTEA) Assay for Ezrin (EZR) using HepaRG (AID 2283491)
# How it was run: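 Gain or loss of EZR mRNA is scored relative to 0.5% DMSO in human HepaRG cultures treated 48 h with test chemicals in duplicate, eight half-log concentrations from 100 uM.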
# [7] = read-out: Cytochrome P450 3A7 (Homo sapiens) (UniProt P24462); assay: LTEA_HepaRG_CYP3A7: Life Technologies and Expression Analysis (LTEA) Assay for CYP3A7 using HepaRG (AID 2283492)
# How it was run: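 Human HepaRG liver cells, 48 h post-plating, switched to serum-free induction medium and exposed in duplicate for 48 h. Dosing: 100 uM top, half-log dilutions, 8 points, 0.5% DMSO vehicle. Read-out: CYP3A7 mRNA, gain or loss fitted against DMSO baseline.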
# CYP3A5 (gene 1577) = assay: LTEA_HepaRG_CYP3A5: Life Technologies and Expression Analysis (LTEA) Assay for CYP3A5 using HepaRG (AID 2283493)
# How it was run: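 Readout was CYP3A5 mRNA by qRT-PCR. HepaRG cultures were exposed for 48 h in serum-free induction medium to chemicals at up to 100 uM, and responses were fitted in both directions relative to DMSO vehicle.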
# [8] = read-out: Glutathione S-Transferase (GSTA2), GSTA2 (gene 2939); assay: LTEA_HepaRG_GSTA2: Life Technologies and Expression Analysis (LTEA) Assay for Glutathione S-Transferase (GSTA2) using HepaRG (AID 2283497)
# How it was run: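 Oxidative-stress marker GSTA2 is quantified by TaqMan qRT-PCR in HepaRG cultures treated 48 h across an eight-point range to 100 uM. Expression is normalized to endogenous controls and compared with 0.5% DMSO vehicle.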
# [9] = read-out: Glutamate-cysteine ligase catalytic (GCLC), GCLC (gene 2729); assay: LTEA_HepaRG_GCLC: Life Technologies and Expression Analysis (LTEA) Assay for Glutamate-cysteine ligase catalytic (GCLC) using HepaRG (AID 2283498)
# How it was run: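 Oxidative-stress marker GCLC is measured as mRNA change in human HepaRG liver cells after 48 h chemical treatment in 0.5% DMSO, eight concentrations from 100 uM. Activity is fitted bidirectionally against vehicle.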
# [10] = read-out: growth arrest and DNA damage 45 (GADD45G), GADD45G (gene 10912); assay: LTEA_HepaRG_GADD45G: Life Technologies and Expression Analysis (LTEA) Assay for growth arrest and DNA damage 45 (GADD45G) using HepaRG (AID 2283499)
# How it was run: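 Gain or loss of GADD45G mRNA, quantified by TaqMan qRT-PCR against three housekeeping genes, is fitted in both directions relative to 0.5% DMSO. Human HepaRG cultures receive test chemical for 48 h at up to 100 uM.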
# [11] = read-out: Glutamate-cysteine ligase regulatory (GCLM), GCLM (gene 2730); assay: LTEA_HepaRG_GCLM: Life Technologies and Expression Analysis (LTEA) Assay for Glutamate-cysteine ligase regulatory (GCLM) using HepaRG (AID 2283500)
# How it was run: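 In this multiplexed HepaRG gene-expression assay, GCLM mRNA change after 48 h treatment (8 concentrations, max 100 uM) was scored against DMSO by bidirectional curve fitting.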
# [12] = read-out: Pro-epidermal growth factor (Homo sapiens) (UniProt P01133); assay: LTEA_HepaRG_EGF: Life Technologies and Expression Analysis (LTEA) Assay for Epidermal growth factor (EGF) using HepaRG (AID 2283489)
# How it was run: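 HepaRG, 48 h dosing, 100 uM top, half-log x8, 0.5% DMSO. Readout: TaqMan qRT-PCR (Fluidigm array), housekeeping-normalized. Gain or loss of signal fit vs DMSO.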
# [13] = read-out: Cytochrome P450 4A22 (Homo sapiens) (UniProt Q5TCH4); assay: LTEA_HepaRG_CYP4A22: Life Technologies and Expression Analysis (LTEA) Assay for Cytochrome P450 4A22 (CYP4A22) using HepaRG (AID 2283495)
# How it was run: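 Readout is CYP4A22 transcript induction or loss, quantified by qRT-PCR and normalized to ACTB, GAPDH and POLR2A. Human HepaRG cells receive test chemicals for 48 h at eight half-log concentrations from 100 uM in 0.5% DMSO.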
# [14] = read-out: Cytochrome P450 7A1 (Homo sapiens) (UniProt P22680); assay: LTEA_HepaRG_CYP7A1: Life Technologies and Expression Analysis (LTEA) Assay for Cytochrome P450 7A1 (CYP7A1) using HepaRG (AID 2283496)
# How it was run: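 Using 0.5% DMSO as vehicle and baseline, chemicals were tested in duplicate over an 8-point range from 100 uM on HepaRG cells for 48 h; qRT-PCR signals were normalised to ACTB, GAPDH and POLR2A.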
# [15] = read-out: Fatty Acid-Binding Protein 1 (FABP1), FABP1 (gene 2168); assay: LTEA_HepaRG_FABP1: Life Technologies and Expression Analysis (LTEA) Assay for Fatty Acid-Binding Protein 1 (FABP1) using HepaRG (AID 2283494)
# How it was run: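 Values reflect bidirectional concentration-response fitting of FABP1 mRNA change against 0.5% DMSO controls. Human HepaRG cultures received eight half-log doses (top 100 uM) for 48 h; expression quantified by TaqMan qRT-PCR with housekeeping-gene normalization.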
# Chain of Cytochrome P450 2C19 (Homo sapiens) (P33261 whole entry, looked up): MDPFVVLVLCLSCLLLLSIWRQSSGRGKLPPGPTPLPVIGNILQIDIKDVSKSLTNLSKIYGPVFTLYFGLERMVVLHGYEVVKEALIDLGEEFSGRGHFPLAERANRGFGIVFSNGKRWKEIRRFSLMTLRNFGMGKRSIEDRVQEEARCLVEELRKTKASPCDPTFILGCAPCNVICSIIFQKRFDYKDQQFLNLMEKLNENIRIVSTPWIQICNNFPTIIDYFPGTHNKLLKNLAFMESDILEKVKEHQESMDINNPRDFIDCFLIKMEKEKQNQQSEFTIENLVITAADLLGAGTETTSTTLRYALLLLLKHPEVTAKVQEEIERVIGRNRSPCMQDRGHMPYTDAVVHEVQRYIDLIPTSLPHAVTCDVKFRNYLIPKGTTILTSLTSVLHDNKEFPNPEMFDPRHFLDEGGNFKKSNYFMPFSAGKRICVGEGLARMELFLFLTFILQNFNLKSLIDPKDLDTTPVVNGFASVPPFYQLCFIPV
# Chain of Cytochrome P450 3A4 (Homo sapiens) (P08684 whole entry, looked up): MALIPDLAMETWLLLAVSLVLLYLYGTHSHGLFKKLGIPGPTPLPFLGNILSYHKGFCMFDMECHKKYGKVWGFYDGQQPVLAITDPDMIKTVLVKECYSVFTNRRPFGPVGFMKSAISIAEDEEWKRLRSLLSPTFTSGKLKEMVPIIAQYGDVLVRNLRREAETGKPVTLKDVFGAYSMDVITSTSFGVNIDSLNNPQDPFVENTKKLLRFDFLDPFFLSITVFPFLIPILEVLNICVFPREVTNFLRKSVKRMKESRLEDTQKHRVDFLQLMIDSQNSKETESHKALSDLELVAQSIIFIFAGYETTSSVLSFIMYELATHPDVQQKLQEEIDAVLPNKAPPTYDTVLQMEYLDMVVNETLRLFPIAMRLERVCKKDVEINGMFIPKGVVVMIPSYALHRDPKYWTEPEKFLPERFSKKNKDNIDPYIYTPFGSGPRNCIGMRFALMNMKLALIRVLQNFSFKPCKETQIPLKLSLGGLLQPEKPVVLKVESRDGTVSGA
# Chain of Cytochrome P450 3A7 (Homo sapiens) (P24462 whole entry, looked up): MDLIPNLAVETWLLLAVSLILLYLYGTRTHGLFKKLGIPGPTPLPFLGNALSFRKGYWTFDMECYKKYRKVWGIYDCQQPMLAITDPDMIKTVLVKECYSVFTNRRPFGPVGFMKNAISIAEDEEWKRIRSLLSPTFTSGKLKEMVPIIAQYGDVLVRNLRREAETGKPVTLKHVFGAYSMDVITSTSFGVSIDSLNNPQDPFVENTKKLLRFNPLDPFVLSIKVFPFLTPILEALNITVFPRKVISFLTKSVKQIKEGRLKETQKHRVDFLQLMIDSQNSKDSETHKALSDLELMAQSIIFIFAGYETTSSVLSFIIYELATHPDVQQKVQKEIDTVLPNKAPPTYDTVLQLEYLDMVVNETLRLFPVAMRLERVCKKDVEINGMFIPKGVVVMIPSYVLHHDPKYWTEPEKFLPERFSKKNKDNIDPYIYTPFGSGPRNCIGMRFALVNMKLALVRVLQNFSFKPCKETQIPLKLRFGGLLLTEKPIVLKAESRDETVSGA
smiles,measurement,setting,value
CCNC(=O)NC(=O)C(C#N)=NOC,AC50,[1],3.37 µM (active)
same,outcome,[2],inactive
same,outcome,CYP2C8 (gene 1558),inactive
same,outcome,CYP2C9 (gene 1559),inactive
same,AC50,CYP2E1 (gene 1571),50 µM (active)
same,outcome,CYP4A11 (gene 1579),inactive
same,outcome,[3],inactive
same,AC50,[4],11.6 µM (active)
same,outcome,[5],inactive
same,outcome,[6],inactive
same,outcome,[7],inactive
same,outcome,CYP3A5 (gene 1577),inactive
same,outcome,[8],inactive
same,AC50,[9],9.92 µM (active)
same,outcome,[10],inactive
same,outcome,[11],inactive
CCC(C)n1c(=O)[nH]c(C)c(Br)c1=O (stereo not drawn),AC50,[1],1.19 µM (active)
same,outcome,[2],inactive
same,AC50,CYP2C8 (gene 1558),50 µM (active)
same,outcome,CYP2C9 (gene 1559),inactive
same,AC50,CYP2E1 (gene 1571),20.6 µM (active)
same,AC50,CYP4A11 (gene 1579),13.5 µM (active)
same,outcome,[3],inactive
same,outcome,[12],inactive
same,outcome,[5],inactive
same,outcome,[6],inactive
same,outcome,[7],inactive
same,AC50,CYP3A5 (gene 1577),20.4 µM (active)
same,AC50,[13],7.06 µM (active)
same,AC50,[14],23.7 µM (active)
same,AC50,[8],50 µM (active)
same,outcome,[9],inactive
same,AC50,[10],30.4 µM (active)
same,outcome,[11],inactive
CC(C)Oc1cccc(NC(=O)c2ccccc2C(F)(F)F)c1,AC50,[1],33 µM (active)
same,AC50,[2],40.2 µM (active)
same,AC50,CYP2C8 (gene 1558),50 µM (active)
same,outcome,CYP2C9 (gene 1559),inactive
same,AC50,CYP2E1 (gene 1571),84.4 µM (active)
same,outcome,CYP4A11 (gene 1579),inactive
same,outcome,[4],inactive
same,outcome,[12],inactive
same,outcome,[5],inactive
same,outcome,[6],inactive
same,outcome,[7],inactive
same,outcome,CYP3A5 (gene 1577),inactive
same,outcome,[13],inactive
same,outcome,[14],inactive
same,AC50,[8],50 µM (active)
same,outcome,[9],inactive
same,outcome,[10],inactive
same,outcome,[11],inactive
COCC(C)N(C(=O)CCl)c1c(C)csc1C (stereo not drawn),AC50,[1],2.05 µM (active)
same,outcome,[2],inactive
same,outcome,CYP2C8 (gene 1558),inactive
same,outcome,CYP2C9 (gene 1559),inactive
same,AC50,CYP2E1 (gene 1571),64.6 µM (active)
same,outcome,CYP4A11 (gene 1579),inactive
same,outcome,[4],inactive
same,AC50,[12],50 µM (active)
same,outcome,[5],inactive
same,outcome,[6],inactive
same,outcome,CYP3A5 (gene 1577),inactive
same,AC50,[15],50 µM (active)
same,AC50,[8],25 µM (active)
same,AC50,[9],50 µM (active)
same,outcome,[10],inactive
same,outcome,[11],inactive
Cc1c(COC(=O)[C@@H]2[C@H](/C=C(\Cl)C(F)(F)F)C2(C)C)cccc1-c1ccccc1,AC50,[2],17.9 µM (active)
same,outcome,CYP2C8 (gene 1558),inactive
same,outcome,CYP2C9 (gene 1559),inactive
same,AC50,CYP2E1 (gene 1571),48.2 µM (active)
same,outcome,CYP4A11 (gene 1579),inactive
same,AC50,[3],11.3 µM (active)
same,AC50,[4],81.2 µM (active)
same,outcome,[12],inactive
same,outcome,[5],inactive
same,outcome,[6],inactive
same,outcome,CYP3A5 (gene 1577),inactive
same,outcome,[13],inactive
same,AC50,[14],14.8 µM (active)
same,outcome,[8],inactive
same,outcome,[9],inactive
same,outcome,[10],inactive
same,outcome,[11],inactive
CC(C)Nc1nc(Cl)nc(NC(C)C)n1,AC50,[1],2.93 µM (active)
same,AC50,[2],4.74 µM (active)
same,outcome,CYP2C8 (gene 1558),inactive
same,outcome,CYP2C9 (gene 1559),inactive
same,AC50,CYP2E1 (gene 1571),37.8 µM (active)
same,outcome,CYP4A11 (gene 1579),inactive
same,AC50,[3],7.35 µM (active)
same,outcome,[4],inactive
same,outcome,[12],inactive
same,outcome,[5],inactive
same,outcome,[6],inactive
same,outcome,CYP3A5 (gene 1577),inactive
same,outcome,[13],inactive
same,AC50,[14],50 µM (active)
same,outcome,[8],inactive
same,outcome,[9],inactive
same,outcome,[10],inactive
same,outcome,[11],inactive
